Measurements taken from PubChem BioAssay AID686978 (National Center for Advancing Translational Sciences (NCATS), 2013).
Hit rate of the full screen: of about 420,000 compounds, about 64,000 (15%) were called active. Roughly 27% stayed inconclusive and do not appear here. Calls follow the shape of the dose curve; as a rule, active = well fitted inhibition curve with a large enough effect; inconclusive = small, poorly fitted or top-dose-only effect; inactive = flat fitted curve, though single readings scatter. The list is a sample of the results. A call without a number means that no potency is given here.
Potency is read from the fitted curve at half-maximal effect.

Test: qHTS for Inhibitors of human tyrosyl-DNA phosphodiesterase 1 (TDP1): qHTS in cells in absence of CPT; also: nearly all actives have a fitted effect of over 55% in size
Details: DT40 Tdp1-/- hTDP1 cells, no CPT, ATP luminescence, 48 h; activity change, negative = growth inhibition: at 46.2 µM (top of the series)
Method in brief: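 Compound effects on proliferation are scored in DT40 Tdp1-/-;hTDP1 cells in the absence of CPT. ATP levels (CellTiter-Glo luminescence) are recorded after a ≥48 hr, 37 °C incubation.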
In the case of `CN[C@@H]1[C@@H](O)[C@@H](O[C@@H]2[C@H](O)[C@H](O[C@H]3OC(CN)=CC[C@H]3N)[C@@H](N)C[C@H]2N)OCC1(C)O` (stereo partly drawn), the Potency is reported as “inactive”. In the case of `C/C(CC(C)C)=N\Oc1nc(C)cc(C)n1`, the Potency is reported as “inactive”. In the case of `Cn1c(SCC(=O)Nc2ccc(N3CCOCC3)cc2)nnc1C(F)(F)F`, the Potency is reported as “inactive”. In the case of `CCCCCCSc1ccc([C@@H]2[C@@H]3C(=O)N(CC)C(=O)[C@@H]3[C@]3(C(=O)OC)CCCCN23)cc1OC`, the Potency is reported as 25.9 µM (active). With `CCCN(CCC)c1ccc(C(O)c2nnc(-c3ccccc3)o2)cc1` (stereo not drawn) the Potency was “inactive”. With `CCOc1cc(NS(=O)(=O)c2ccc(OC)cc2)c(OCC)cc1NC(C)=O` the Potency was “inactive”. With `CC(=O)N1CCC2(CCCN(Cc3ccccc3)C2)CC1` the Potency was “inactive”. In the case of `CCc1ccccc1NC(=O)[C@@H]1CCC(=O)N1C1OC(=O)c2c1ccc(OC)c2OC` (stereo partly drawn), the Potency is reported as “inactive”. In the case of `COc1cc2nc(N3CCN(C(=O)[C@@H]4CCCO4)CC3)nc(N)c2cc1OC`, the Potency is reported as “inactive”. With `OC[C@@H]1CN(Cc2ccc(Cl)cc2)C[C@H](n2cnc3c(NCc4ccncc4)ncnc32)O1` the Potency was “inactive”. In the case of `COc1ccc(S(=O)(=O)Nc2ccc(S(=O)(=O)N3CCCCC3)cc2)cc1OC`, the Potency is reported as “inactive”. With `CC(C)(C)c1cc(NC(=O)NN2CCOCC2)nn1-c1c(Cl)cc(Cl)cc1Cl` the Potency was 14.6 µM (active). With `COc1ccc(S(=O)(=O)NNC(=O)Nc2ccc(C)cc2)c(OC)c1` the Potency was “inactive”. With `Cc1nn2c(=O)cc(COC(=O)c3ccc(NC(=O)C(C)(C)C)cc3)nc2s1` the Potency was 18.4 µM (active). With `CCCc1ccc(OCCNC(=O)c2ccco2)cc1` the Potency was “inactive”. With `Cc1ccc(/C=N/NC(=O)COc2ccccc2-c2ccccc2)cc1` the Potency was 0.184 µM (active). For `Cc1nc(Cl)c(C#N)c2c1CCCC2`, the Potency was “inactive”. For `COc1ccc(C(=O)c2oc3ccccc3c2NC(=O)COc2cccc(C)c2)cc1`, the Potency was “inactive”. For `COc1ccccc1NC(=O)CCC(=O)OC(C)C(=O)c1ccccc1` (stereo not drawn), the Potency was “inactive”. For `C=C(C)C1CC=C(CO)CC1` (stereo not drawn), the Potency was “inactive”. For `COc1ccc(S(=O)(=O)N2CCN(c3ccc(F)cc3)CC2)cc1-c1noc(C)n1`, the Potency was “inactive”. In the case of `CCN(CC)c1ccc(C(=O)Nn2c(C)nc3ccccc3c2=O)cc1`, the Potency is reported as “inactive”. With `CC1=NN(C(N)=S)C(=O)C1N=Nc1cc(Cl)ccc1Cl` (stereo not drawn) the Potency was 3.66 µM (active). In the case of `O=C(NCCc1ccccn1)c1nc(Cn2cc([N+](=O)[O-])cn2)no1`, the Potency is reported as “inactive”. With `c1ccc2cc(OCCN3CCCC3)ccc2c1` the Potency was “inactive”. With `CCC(=O)Nc1ccc(C(=O)Nc2cccc(OC)c2)cc1` the Potency was “inactive”. For `CC(=O)N1c2ccc(S(=O)(=O)N(C)CC(=O)N(C)Cc3ccccc3)cc2CC1C` (stereo not drawn), the Potency was “inactive”. In the case of `O=C1NC(=O)C(c2ccc(Cl)cc2)N1` (stereo not drawn), the Potency is reported as “inactive”. For `COc1cc(OC)cc(C(=O)NC(=S)N2CCN(c3ccc(C(F)(F)F)cc3[N+](=O)[O-])CC2)c1`, the Potency was 16.4 µM (active). In the case of `Cc1[nH]n(-c2cccc(Cl)c2)c(=O)c1-c1ccc(Cl)cc1`, the Potency is reported as 16.4 µM (active). In the case of `COc1ccc(S(=O)(=O)NC(=O)C2(C)CCN2C(=O)c2ccccc2CCc2ccccc2)cc1` (stereo not drawn), the Potency is reported as “inactive”. With `CCN1CCCC1CNC(=O)Cn1cnc2ccc(S(=O)(=O)N3CCC(C)CC3)cc2c1=O` (stereo not drawn) the Potency was “inactive”. With `CCOc1cccc(=O)c2c(C)n(CC3CCCO3)c(C)c12` (stereo not drawn) the Potency was “inactive”. In the case of `CC(=O)Oc1cccc(N2C(=O)CC(Nc3ccc(N4CCOCC4)cc3)C2=O)c1` (stereo not drawn), the Potency is reported as “inactive”. In the case of `C[C@H](NC(=O)c1nc[nH]c1C(=O)NCC(=O)OC(C)(C)C)C(=O)OCc1ccccc1`, the Potency is reported as “inactive”. In the case of `COC(=O)N(NC(=O)C(O)(C(C)C)C(C)C)c1ccccc1`, the Potency is reported as “inactive”. For `CCN(CC)CCCSc1nc2ccccc2s1`, the Potency was “inactive”. In the case of `CS(=O)(=O)N(Cc1ccccc1)c1ccc(C(=O)NN=C2CCCCCC2)cc1`, the Potency is reported as “inactive”. In the case of `O=C(NCCCc1ccccc1)C(=O)c1c[nH]c2ccccc12`, the Potency is reported as “inactive”. For `CCOC(=O)N1CCN(C(=O)c2ccc(S(=O)(=O)c3ccc(C)cc3)c(NC(C)=O)c2)CC1`, the Potency was “inactive”. For `Cc1cc(Br)ccc1NC(=O)C1CCCO1` (stereo not drawn), the Potency was “inactive”. In the case of `O=C(CSc1nnc(N2CCOCC2)n1-c1cccc(F)c1)N1CCN(c2ccccn2)CC1`, the Potency is reported as “inactive”. For `CCOC(=O)[C@]12CCC=C1N(Cc1ccco1)C(=O)[C@H](CC(=O)NCc1cccc(C(F)(F)F)c1)C2`, the Potency was 25.9 µM (active). In the case of `Cc1nc2ccc(S(=O)(=O)N(C)CC(=O)NC(C)c3ccccc3)cc2s1` (stereo not drawn), the Potency is reported as “inactive”. With `CCOc1ncccc1C(=O)NNC(=O)c1cccc(S(=O)(=O)Nc2ccccc2OC)c1` the Potency was “inactive”. In the case of `Cc1onc(C(=O)NN)c1-c1csc(COc2ccccc2)n1`, the Potency is reported as “inactive”. For `COc1ccc(CCNCc2c(C(=O)O)c(C)n(Cc3cccc(C)c3)c2C)cc1OC`, the Potency was “inactive”. In the case of `CCCCN1C(=O)C(CC(=O)NCc2cccs2)CC(C(=O)N2CCCCCC2)=C1C` (stereo not drawn), the Potency is reported as “inactive”. In the case of `Cc1ccc(N2CCN(S(=O)(=O)c3ccc(F)cc3)CC2)c(C)c1`, the Potency is reported as 18.4 µM (active). With `O=C1[C@@H]2C(c3cccnc3)=NO[C@@H]2C(=O)N1c1ccc(Cl)cc1Cl` the Potency was “inactive”. For `N#Cc1ccc(C(=O)OCC(=O)NC(=O)NC2CCCCC2)cc1`, the Potency was “inactive”. For `Cc1cc(N/N=C\c2ccc(Br)cc2)nc(-n2nc(C)cc2C)n1`, the Potency was 2.91 µM (active). In the case of `CCc1nnc(NC(=O)CSc2nc3ccccc3c(=O)n2CCCOC)s1`, the Potency is reported as “inactive”.
